Reference: ChEMBL document CHEMBL3988442, “University of Dundee, Small-Polar-MMV Screening Library” (2021)

molecular target: AMP-activated protein kinase, AMPK (Homo sapiens) (UniProt P54646+O43741+P54619+Q9UGJ0+Q9Y478+Q13131+Q9UGI9); assay: AMP-dependent Kinase enzyme assay. An in vitro enzyme assay that detects ADP turnover that is directly proportional to AMPK activity. This uses naive AMPK that is activated during the assay with MK-8722; format: functional; set-up: scale not given: direction of the effect not stated beside the values; details: 30 µM

Going from `NC(=O)c1ccc(NC(=O)N2CCN(c3cccs3)CC2)c(F)c1` to `CC(c1ccc(F)cc1F)N1CCN(CCC(=O)NC(N)=O)CC1` (stereo not given), the Percent Effect falls from 2.09% to -3.39%.

First: Cc1cnn(C2CN(c3nc(-c4ccncc4)nc4c3CCC4)C2)c1
Second: Cc1cc(C2CCCN(Cc3cccnc3)C2)n[nH]1 (stereo not given)
The Percent Effect of the first is higher: 4.55% for the first, -0.765% for the second.

First: CCN(CC)S(=O)(=O)NCC1Cc2ccccc2O1 (stereo not given)
Second: CCN(CC)c1ncccc1CNCc1ccc(Cl)s1
The Percent Effect of the first is higher: -0.544% for the first, -3.79% for the second.

Going from `COc1cc2c(cc1OC)CN(C(=O)NCC1CCCO1)CC2` (stereo not given) to `CN1CCOC(CNCC(=O)NCCC2=CCCCC2)C1` (stereo not given), the Percent Effect falls from -8.87% to -9.7%.

Compared with `CC(=O)Nc1ccc(CNC(=O)CNCc2sc(C)nc2C)cc1`, `CC(C)NC(=O)CNC(=O)c1csc(Cc2ccccc2F)n1` is higher in Percent Effect: 3.71% for the first, 4.46% for the second.

Going from `COc1ccccc1N1CCCC(NC(=O)Nc2cccnc2)C1` (stereo not given) to `O=C(Nc1ccccc1OCCc1ccccn1)N1CCOCC1`, the Percent Effect rises from -1.53% to 10.6%.

Compared with `CCOCCN1CCN(c2ccc(C#N)cn2)CC1`, `CCc1ccc(CN2CCN(c3ccc(C#N)cc3)C(=O)C2)nc1` is higher in Percent Effect: 1.16% for the first, 3.08% for the second.

Compared with `NCC(CO)Cc1ccc(OC(F)(F)F)cc1` (stereo not given), `O=S(=O)(NC1CCOC1)c1ccc(C(F)(F)F)nc1` (stereo not given) is higher in Percent Effect: -4.6% for the first, 6.19% for the second.

Compared with `CSc1nccc(N2CCC(NCc3nc(C)cc(C)n3)CC2)n1`, `CCC(C)C(=O)N(C)Cc1cc(F)ccc1N1CCC(OC)CC1` (stereo not given) is higher in Percent Effect: 7.66% for the first, 8.71% for the second.

First: CCCn1nnnc1COC(=O)C1COc2ccc(Cl)cc2C1 (stereo not given)
Second: O=C(CCn1cccn1)NCCOc1ccc2c(c1)OCO2
The Percent Effect of the first is higher: 19.7% for the first, -5.16% for the second.

Going from `COc1ccc(Cl)cc1C(=O)N1C[C@@H](NC(=O)N(C)C)[C@H](C(C)C)C1` to `COc1cccc(CNC(=O)C(C)N2CC(n3nc(C)cc3C)C2)c1` (stereo not given), the Percent Effect falls from 2.28% to 0.116%.

First: CN1C(=O)[C@H]2CC[C@@H]1CN(C(=O)Nc1cccc3ccccc13)C2
Second: O=C(Cc1c(F)cccc1Cl)Nc1cccc(N2CCCC2)c1
The Percent Effect of the first is lower: -18.9% for the first, -5.51% for the second.

Compared with `CCc1ncc(CN2CCOC(Cc3cccc(F)c3)C2)cn1` (stereo not given), `CN1CCOC(CNCC(=O)NCCc2ccc3c(c2)OCCO3)C1` (stereo not given) is lower in Percent Effect: 6.71% for the first, -5.82% for the second.

First: CCn1nc(C)c(CCN2CC3(CCOC3)CCC2=O)c1C (stereo not given)
Second: CCc1nn(C)c(Cl)c1CN1CCC2(C1)CN(C)C(=O)O2 (stereo not given)
The Percent Effect of the first is lower: -1.79% for the first, 6.22% for the second.

Compared with `O=C1CCCN1C1CCCN(CCn2cc(Cl)cn2)C1` (stereo not given), `CCCNC(=O)c1cnc2n1CCCC2` is lower in Percent Effect: 7.29% for the first, 0.00547% for the second.

Compared with `Cc1ncsc1CCC(=O)N(C)Cc1nc2ccccc2n1C`, `Cc1cccc(-c2noc(Cn3nc(C(N)=O)ccc3=O)n2)c1` is higher in Percent Effect: 0.381% for the first, 5.3% for the second.

Going from `COc1cccc([C@@]2(O)CC[C@@H]3CN(C(=O)c4ccn(C)n4)C[C@@H]32)c1` to `COC(=O)C(NC(=O)c1ccc(C)cc1C)c1cccnc1` (stereo not given), the Percent Effect falls from 12.3% to 2.32%.

First: CSCCC(NC(N)=O)C(=O)Nc1ccc(-n2cccn2)nc1 (stereo not given)
Second: O=C(O)CCn1ccc2c(nnc3c(-c4ccc(F)cc4)cnn32)c1=O
The Percent Effect of the first is lower: -9.12% for the first, 18.8% for the second.

Going from `CSCC(C)(O)CNS(=O)(=O)c1cccc(C)c1` (stereo not given) to `Cc1nc(CNCC2CNc3ccnn3C2)cs1` (stereo not given), the Percent Effect falls from -0.713% to -8.22%.

First: Cc1nnc(N2CCc3cncnc3C2)c(C#N)c1C
Second: COc1nsc2nc(C3CCCN3C(C)=O)ccc12 (stereo not given)
The Percent Effect of the first is lower: -187% for the first, 7.38% for the second.
